Here are results for 61 compounds from PubChem BioAssay AID619 (University of Pittsburgh Molecular Library Screening Center, 2007).

The inhibition is the relative decrease from the control value, in per cent.

Out of some 97,000 compounds screened, about 520 (0.54%) were called active. For the sample, actives were picked, then their nearest neighbours and some compounds at random. A number with no mark means an inactive call.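 Rule for the calls: active = inhibition of 50% or more in the single-concentration screen; inactive = inhibition below 50%.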

For this experiment, the target named is Serine/threonine-protein kinase PLK1 (Homo sapiens) (UniProt P53350). Briefly: Plk1 peptide phosphorylation blockers – biochemical, TR-FRET, primary screen (AID 619).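 Note: 0% = DMSO max control and 100% = H-89 dihydrochloride min control.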 As to conditions: recombinant PLK1 kinase, at 10 µM, active compounds read high. (Time-resolved FRET reads energy transfer from a long-lived donor to a nearby acceptor.)
Serine/threonine-protein kinase PLK1 (Homo sapiens), sequence (P53350 whole entry, looked up): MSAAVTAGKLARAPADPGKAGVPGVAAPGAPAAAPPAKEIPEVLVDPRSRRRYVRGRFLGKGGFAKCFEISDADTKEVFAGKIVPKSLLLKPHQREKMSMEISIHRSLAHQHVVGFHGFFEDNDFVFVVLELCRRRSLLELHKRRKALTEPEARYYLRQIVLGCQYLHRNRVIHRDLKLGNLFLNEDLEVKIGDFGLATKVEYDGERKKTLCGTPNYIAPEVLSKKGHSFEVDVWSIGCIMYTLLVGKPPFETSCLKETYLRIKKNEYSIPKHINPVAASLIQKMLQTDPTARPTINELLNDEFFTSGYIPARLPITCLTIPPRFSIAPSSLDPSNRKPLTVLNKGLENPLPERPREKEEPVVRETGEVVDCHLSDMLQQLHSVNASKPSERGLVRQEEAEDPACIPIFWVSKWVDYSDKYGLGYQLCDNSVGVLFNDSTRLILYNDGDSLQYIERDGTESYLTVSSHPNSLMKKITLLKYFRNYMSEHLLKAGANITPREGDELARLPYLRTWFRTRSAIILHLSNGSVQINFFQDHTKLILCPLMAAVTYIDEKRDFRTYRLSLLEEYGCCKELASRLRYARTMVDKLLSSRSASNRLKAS
For `CCOC(=O)N1CCC(N(CCOC)C(=O)Nc2ccc(C)c(C)c2)CC1`, the inhibition is -7.06%. With `Cc1ccc2nc(SC(C)C(=O)NCc3ccco3)[nH]c2c1` (stereo unspecified), the inhibition is 1.32%. As for `O=C(/C=C/c1ccccc1)N/C(=C/c1ccccc1)C(=O)Nc1ccccc1O`, the inhibition was -4.44%. To `O=C(CN1C(=O)c2ccccc2S1(=O)=O)N1CCc2ccccc21` belongs -11.2%; to `COC(=O)C1=C(C)N=C2SC(C)C(=O)N2C1/C=C/c1ccccc1` (stereo unspecified), -12.6%. To `CCc1ccccc1NC(=O)c1cccs1` belongs -6.58%; to `CCCSc1nc2c(c(=O)n(C)c(=O)n2C)n1Cc1ccc(C)cc1`, 6.87%. In the case of `COCCCNC(=O)CN1CCN(Cc2ccccc2Cl)C1=O`, the inhibition is -2.49%. To `O=S(=O)(c1cnccc1N1CCN(/N=C/c2ccc(Br)cc2)CC1)N1CCCCC1` belongs -2.5%. Take `COc1ccc(C(=O)Nc2ncc3c(n2)-c2ccccc2CC3)cc1`: the inhibition was -1.84%. Consider `CCC(C)(C)n1nnnc1CN1CCN(c2nc3ccc(C)cc3cc2C#N)CC1`, for which the inhibition is -9.44%. To `Oc1ccc(-c2onc3ccc(Cl)cc23)cc1` belongs 7.69%. To `O=C(CNC(=O)Cc1ccccc1)NCC(=O)OCC(=O)c1ccccc1Cl` belongs -4.92%.

For the compound `CC(C)C[C@@H](N)c1nnc(SCC(=O)c2ccc(Cl)cc2)o1`, the inhibition is -3.08%.

With `Cc1c(Nc2cc(N3CCCC(C)C3)c3nonc3c2[N+](=O)[O-])c(=O)n(-c2ccccc2)n1C` (stereo unspecified), the inhibition is -8.74%. To `Cc1ccc(S(=O)(=O)NCC(C)NS(C)(=O)=O)cc1` (stereo unspecified) belongs -7.03%; to `CCC(C)Sc1nnc(-c2c[nH]c3ccccc23)n1CCOC` (stereo unspecified), -10.2%; to `Fc1ccc(N2N=C(c3cccs3)CC2c2ccco2)c(F)c1` (stereo unspecified), -0.33%.

In the case of `CC1CC(C)CN(C(=O)CSc2nnc(CSc3ncccn3)n2C)C1` (stereo unspecified), the inhibition was -3.56%. `CN(Cc1ccccc1)C(=O)COc1ccccc1`: the inhibition was -6.87%. To `CCN1C(=O)C(CC(=O)Nc2cc(C)ccc2C)SC1=Nc1ccc(S(N)(=O)=O)cc1` (stereo unspecified) belongs -2.89%; to `Cc1cc(S(=O)(=O)NC2CCCCC2)ccc1OCC(=O)NCc1cccnc1`, -6.44%.

As to `COC(=O)c1ccc(CSc2nnc(NC(C)C)s2)cc1`, the inhibition is -15%. In the case of `COc1cccc(/C=N/NC(=O)C(=O)N2CCCC2)c1`, the inhibition is -9.34%. To `COCc1nnc(NC(=O)CS(=O)(=O)Cc2ccccc2)s1` belongs -4.96%.

`COc1ccc(C(C(=O)NCc2ccccc2)N(Cc2cccs2)C(=O)c2cnccn2)cc1` (stereo unspecified): the inhibition was -8.73%. To `CCC(=O)NCCc1nc2ccccc2n1CC` belongs -12.5%. To `C=CCn1cnc2scc(-c3ccccc3)c2c1=O` belongs -17.6%; to `COc1ccc(C2=NOC3(CC(=O)N(c4ccc(Cl)cc4)C3=O)C2)c(OC)c1` (stereo unspecified), -9.65%.

Take `CCC(=O)NNc1cc(=O)c2c(=O)n(C)c(=O)n(C)c2[nH]1`: the inhibition is -9.06%. To `CCCc1nc2scc(-c3ccc(C)cc3)c2c(=O)n1N` belongs 5.26%; to `c1cncc(-c2nnc3n2C2(CCCCC2)Cc2ccccc2-3)c1`, -8.5%. To `CCOc1ccccc1C1CC(c2ccccc2)Nc2nc(N)nn21` (stereo unspecified) belongs 64% (active); to `COc1ccc(-c2nc(CS(=O)CC(=O)N3CCc4ccccc4C3)c(C)o2)cc1` (stereo unspecified), -0.36%; to `Cn1c(=O)[nH]c(=O)c2c1nc(NCCCn1ccnc1)n2Cc1cccc(Br)c1`, 51.2% (active). As for `CC1(C)Cc2c(sc3nc(SCC(=O)NCc4ccccc4)n(-c4ccccc4)c(=O)c23)CS1`, the inhibition was -3.27%.

For the compound `CCOC(=O)c1cc(C#N)c(N2CCCCC2)nc1-c1ccccc1`, the inhibition was -7.56%. To `Cc1noc(C)c1COC(=O)c1cc2ccccc2cc1O` belongs -5.75%; to `CCc1nnc(NC(=O)c2cccs2)s1`, 60.3% (active). To `O=C1c2ccccc2C(=O)N1CC1c2ccccc2CCN1S(=O)(=O)c1ccccc1` (stereo unspecified) belongs -13.2%. To `CN1CCN(c2ccc(NC(=O)COc3ccc(Cl)cc3Cl)cc2)CC1` belongs 3%; to `CCSc1nnc(NC(=O)Cc2ccccc2OC)s1`, -15.2%; to `CCCOn1c(-n2nc(C)cc2C)nc2ccccc2c1=O`, -12.7%.

For the compound `COc1ccc(/C=C/C(=O)Nc2c(C)nn(C)c2C)cc1COc1ccc(Br)cc1`, the inhibition is -7.02%.

In the case of `Cc1ccc(-c2nc(CS(=O)CC(=O)NC3CCCC3)c(C)o2)cc1` (stereo unspecified), the inhibition is 62.6% (active).

For `Cc1ccc(S(=O)(=O)N(C)CC(=O)NC2CCCC2)cc1`, the inhibition is -5.15%. To `CC1CCN(c2ccc(S(=O)(=O)Nc3cc(C(=O)O)cc(C(=O)O)c3)cc2[N+](=O)[O-])CC1` belongs -8.56%; to `CCCc1nnc(NC(=O)c2cccs2)s1`, -6.49%. To `Cc1ccc(-c2nc(CS(=O)CC(=O)N3CCN(c4ncccn4)CC3)c(C)o2)cc1` (stereo unspecified) belongs 68.5% (active). Take `Cc1ccc(N2C(=O)S/C(=C/c3cn(C)c4ccccc34)C2=O)cc1`: the inhibition was -7.68%. As for `CC1CN(c2cc(=O)n(-c3cccc(Br)c3)c(=O)[nH]2)CC(C)O1` (stereo unspecified), the inhibition is -9.28%.

For the compound `COc1ccc(-c2nc(CS(=O)CC(=O)NCc3cccnc3)c(C)o2)cc1OC` (stereo unspecified), the inhibition was 78.2% (active). To `O=c1cc(C(F)(F)F)[nH]c(=O)n1C1CCCCC1` belongs -12.1%; to `CC1C/C(=N/NC(=O)c2cccs2)CC(C)(C)C1` (stereo unspecified), -10.1%. In the case of `CC(=O)c1ccc(OCCN2CCOCC2)cc1`, the inhibition is -17.4%. Regarding `Cc1cccc(N2C(=O)SC(N(CC(=O)O)c3cccc(C)c3)C2=O)c1` (stereo unspecified), the inhibition was 68.7% (active).

On to `CC(C)=CC(=O)Nc1nnc(-c2ccc(F)cc2)s1`, for which the inhibition is -17.5%. To `CC1CCN(S(=O)(=O)c2ccc(S(=O)(=O)NCc3ccco3)cc2)CC1` belongs -3.69%.

Take `C=CCn1c(Cn2nnc3ccccc32)nnc1SCC(=O)N/N=C/c1cc(Br)cc(OC)c1O`: the inhibition was -6.54%. To `CCOc1ccccc1C1CC(c2ccc(Cl)cc2)Nc2nc(N)nn21` (stereo unspecified) belongs -12.7%. To `CCN(CC)C(=O)CSc1nnc(C2CCCCC2)o1` belongs -6.95%.
